These results are taken from PubChem BioAssay (Tox21).

A short description of assay [1]: Nuclear factor erythroid 2-related factor 2/antioxidant responsive element (Nrf2/ARE) small molecule agonists: qHTS cell viability counter screen in human keratinocytes (AID 1919968; active means well fitted curve in the direction sought with a large enough effect in the repeat runs; an effect the other way counts as inactive or inconclusive; further: nearly all actives have a fitted effect of over 55% in size). The method, boiled down: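 Fluorescence read-out from CellTiter-Fluor after 1 h at 37 C. Wells held HaCaT-derived ARE-luciferase reporter cells (1,500/well) treated 23 h with DMSO-dissolved compounds. Run in the same wells as the luciferase agonist read.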
Background: qHTS replaces the single test concentration by a dilution series.

A short description of assay [2]: Nuclear factor erythroid 2-related factor 2/antioxidant responsive element (Nrf2/ARE) small molecule agonists: luciferase reporter gene qHTS assay in human keratinocytes (AID 1919969; further: nearly all actives have a fitted effect of over 35% in size; further: potency means the concentration at half of the fitted maximal effect). (In a reporter assay the amount or activity of a reporter protein is the signal.)
Assay [3] deals with KiSS-1 receptor (Homo sapiens) (UniProt Q969F8). The assay can be described thus: Human kisspeptin (KISS1R) small molecule agonists, calcium flux assay in KISS1R-HEK293 cells (AID 1920064; active means well fitted curve in the direction sought with a large enough effect in the repeat runs; an effect the other way counts as inactive or inconclusive). The method in brief: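 Calcium flux read-out: kinetic fluorescence at Ex/Em=480/540, 1 s intervals over 3 min, after pin-tool compound addition to dye-loaded KISS1R-HEK293 cells. Fifteen concentrations, triplicates.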

Assay [4] in a line: G protein-coupled receptor (GPCR) small molecule agonists, calcium flux assay: HEK293 wild type cell line counter screen (AID 1920065). The method in brief:
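Agonist mode; 18 h seeding at 37 C, 1 h dye load at 37 C; compounds pinned from DMSO, ATP as positive control; kinetic fluorescence 480/540 nm, 3 min, 1 s reads; 15 concentrations, triplicate.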
In general terms: A change in cytosolic calcium serves as a functional read-out for many receptors and channels.

The nature of assay [5]: p53 small molecule agonists, cell-based qHTS assay with rat liver microsomes: qHTS cell viability counter screen (AID 1963580). Further: nearly all actives have a fitted effect of over 45% in size. The method, boiled down: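 Rat liver microsome (0.5 mg/mL final) and NADPH (0.5 mg/mL final) co-incubation with compounds for 16 h at 37 C on HCT-116 p53RE-bla cells; cytotoxicity taken from intracellular ATP luminescence.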
Assay [6] concerns the target 5-hydroxytryptamine receptor 2A (Homo sapiens) (UniProt P28223). Description: 5-hydroxytryptamine receptor 2A (HTR2A) small molecule antagonists, cell-based qHTS assay (AID 1963586). Further: nearly all actives have a fitted effect of over 45% in size. Further: potency means the concentration at half of the fitted maximal effect. The method in brief:
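CHO cells stably expressing human HTR2A were plated for 18 h at 37 C, then loaded with calcium dye for 1 h. Compounds were preincubated 5 min at room temperature before DOI (4 nM solution) was added. Kinetic fluorescence was read for 3 min.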

Assay [7] has the same target. Description: 5-hydroxytryptamine receptor 2A (HTR2A) small molecule agonists, cell-based qHTS assay (AID 1963587). Further: nearly all actives have a fitted effect of over 30% in size. Further: potency means the concentration at half of the fitted maximal effect. The method, boiled down: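 Kinetic calcium-flux fluorescence (2 min, 1 sec intervals) after compound addition in agonist mode. HTR2A-CHO cells were cultured 18 h, then dye-loaded 1 h at 37 C.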
In assay [8] the target is Muscarinic acetylcholine receptor M1 (Homo sapiens) (UniProt P11229). Description: Cholinergic receptor muscarinic 1 (CHRM1) small molecule antagonists, cell-based qHTS assay (AID 1963588). Further: nearly all actives have a fitted effect of over 40% in size. The method in brief: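 Compounds were tested at 15 concentrations in three independent runs. Dye-loaded CHRM1-CHO cells were exposed 5 min at room temperature before stimulation by acetylcholine added at 50nM. Intracellular calcium was read kinetically on FDSS for 3 min.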

Assay [9] shares this target. Description: Cholinergic receptor muscarinic 1 (CHRM1) small molecule agonists, cell-based qHTS assay (AID 1963589). Further: nearly all actives have a fitted effect of over 35% in size. The method in brief:
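Calcium flux read-out: kinetic fluorescence at 1 sec intervals after pin-tool compound addition to dye-loaded CHRM1-CHO cells (human M1). Agonist mode; 15 concentrations tested in triplicate independent runs.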

The nature of assay [10]: cAMP Responsive Elements (CRE) small molecule agonists, cell-based qHTS assay (AID 1963590). The method in brief:
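Beta-lactamase reporter readout: LiveBLAzer B/G FRET substrate, 2 h at room temperature, added after 3 h compound treatment of CRE-bla HEK 293T cells at 37 C/5% CO2.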

Assay [11] deals with D(2) dopamine receptor (Homo sapiens) (UniProt P14416). Description: Dopamine D2 receptor (DRD2) small molecule agonists, cell-based qHTS assay (AID 1963594). Further: nearly all actives have a fitted effect of over 35% in size. The method, boiled down: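 cAMP accumulation in DRD2-HEK293 cells measured by HTRF after 1 h detection; compounds added 10 min before NKH477 (200nM […]) forskolin-analogue stimulation, 30 min at room temperature, with Ro20-1724 present at 0.1 mM final.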

The target is the same in assay [12]. Description: Dopamine D2 receptor (DRD2) small molecule antagonists, cell-based qHTS assay (AID 1963595; active means well fitted inhibition curve with a large enough effect in the signal ratio in the repeat runs, with a control signal flat; the % refers to the signal ratio). The method in brief: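 DRD2-HEK293; 0.1 mM Ro20-1724; cpd 10 min RT; NKH477 200 nM + quinpirole 12 nM, 30 min RT; HTRF cAMP (cAMP-d2/anti-cAMP cryptate), 665/620 nm ratio after 1 h.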
Assay [13] addresses Gonadotropin-releasing hormone receptor (Homo sapiens) (UniProt P30968). Description: Human gonadotropin-releasing hormone receptor (GnRHR) small molecule agonists, calcium flux assay in GnRHR-HEK293 cells (AID 1920063). Further: nearly all actives have a fitted effect of over 35% in size. The method, boiled down:
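Calcium-dye fluorescence, Ex/Em=480/540, recorded every 1 sec over 3 min after compound addition to GnRHR-HEK293 cells. Cells had been seeded 18 hours earlier and dye-loaded for 1 hour at 37 C. Fifteen concentrations, triplicates.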

Assay [14] can be described thus: p53 small molecule agonists, cell-based qHTS assay with human liver microsomes (AID 1963577). The method, boiled down:
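Compounds act here after metabolic activation: human liver microsomes and NADPH, both at 0.5 mg/mL final, were co-added to p53RE-bla cells. Incubation ran 16 h at 37 C, followed by LiveBLAzer detection.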

A short description of assay [15]: p53 small molecule agonists, cell-based qHTS assay with rat liver microsomes (AID 1963578). The method, boiled down:
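Read-out is beta-lactamase reporter fluorescence (LiveBLAzer, 2 h, room temperature, dark) in p53RE-bla cells treated 16 h at 37 C with compound, rat liver microsomes and NADPH, both 0.5 mg/mL final.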

Assay [16] can be described thus: p53 small molecule agonists, cell-based qHTS assay with human liver microsomes: qHTS cell viability counter screen (AID 1963579). Further: nearly all actives have a fitted effect of over 45% in size. The method in brief:
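Cells carrying the p53 response-element beta-lactamase reporter are treated for 16 h at 37 C with test compounds in the presence of human liver microsomes and NADPH (both 0.5 mg/mL final); ATP-based CellTiter-Glo luminescence then reports viability.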

A short description of assay [17]: p53 small molecule agonists, cell-based qHTS assay: qHTS cell viability counter screen (AID 1963581). Further: nearly all actives have a fitted effect of over 45% in size. The method in brief:
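Cytotoxicity read-out: ATP-based luminescence (CellTiter-Glo, 30 min RT) measured in the same wells as the p53 reporter assay, HCT-116 p53RE-bla cells, 16 h compound exposure at 37 C.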

Assay [18] is described as follows: p53 small molecule agonists, cell-based qHTS assay (AID 1963582; active means well fitted activation curve with a large enough effect in the signal ratio in the repeat runs, not every such curve was filed as active; the % refers to the signal ratio). The method in brief: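 Fluorescence intensity read-out of a beta-lactamase reporter under a p53 response element. Cells were exposed to DMSO-dissolved compounds for 16 h at 37 C, then developed with FRET substrate for 2 h at RT.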
The target in assay [19] is Beta-2 adrenergic receptor (Homo sapiens) (UniProt P07550). The assay can be described thus: Adrenergic beta2 receptor (ADRB2) small molecule antagonists, cell-based qHTS assay (AID 1963592). Further: series mostly up to about 92 µM; nearly all actives have a fitted effect of over 50% in size. The method in brief: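 Assay format: CHO-ADRB2 cells, 18-20hr seeding at 37C/5% CO2, then compound plus 1nM isoproterenol agonist mix for 0.5hr RT. Homogeneous time-resolved fluorescence cAMP detection after 1hr, expressed as 665/615 nm ratio.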

Assay [20] is described as follows: cAMP Responsive Elements (CRE) small molecule antagonists, cell-based qHTS assay (AID 1963591; active means well fitted inhibition curve with a large enough effect in the signal ratio in the repeat runs, not every such curve was filed as active; the % refers to the signal ratio). The method in brief: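 HEK293T CRE-bla; 18 h preincubation; compound pin-transfer; NKH477 0.25 uM final, 3 h, 37 C; LiveBLAzer FRET substrate 2 h RT.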

Values without a mark were called inactive. Results filed as inconclusive are left out. Activity calls are given as the source filed them. Unless noted, the call rests on the fitted dose curve.

Sequence of Gonadotropin-releasing hormone receptor (Homo sapiens) (P30968 whole entry, looked up): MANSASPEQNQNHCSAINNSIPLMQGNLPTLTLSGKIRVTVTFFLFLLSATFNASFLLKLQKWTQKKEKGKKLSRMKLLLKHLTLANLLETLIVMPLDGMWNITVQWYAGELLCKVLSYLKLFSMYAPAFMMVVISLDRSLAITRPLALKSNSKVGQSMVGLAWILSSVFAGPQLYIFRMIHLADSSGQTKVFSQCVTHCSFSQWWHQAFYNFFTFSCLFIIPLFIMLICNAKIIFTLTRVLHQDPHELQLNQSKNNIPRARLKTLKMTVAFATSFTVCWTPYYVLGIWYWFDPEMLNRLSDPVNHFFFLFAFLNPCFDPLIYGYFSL
Sequence of D(2) dopamine receptor (Homo sapiens) (P14416 whole entry, looked up): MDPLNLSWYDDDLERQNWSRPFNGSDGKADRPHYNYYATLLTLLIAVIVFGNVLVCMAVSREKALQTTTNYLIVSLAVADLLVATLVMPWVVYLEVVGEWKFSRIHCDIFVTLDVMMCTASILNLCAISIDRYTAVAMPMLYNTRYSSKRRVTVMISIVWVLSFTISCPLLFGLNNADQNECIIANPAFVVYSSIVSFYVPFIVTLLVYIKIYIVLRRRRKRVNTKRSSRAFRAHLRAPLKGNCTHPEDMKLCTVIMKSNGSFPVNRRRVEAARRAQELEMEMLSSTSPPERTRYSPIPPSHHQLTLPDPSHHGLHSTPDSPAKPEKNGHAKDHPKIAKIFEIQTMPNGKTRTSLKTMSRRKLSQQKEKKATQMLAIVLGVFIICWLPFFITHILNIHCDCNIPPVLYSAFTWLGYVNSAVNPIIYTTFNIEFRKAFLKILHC
Sequence of KiSS-1 receptor (Homo sapiens) (Q969F8 whole entry, looked up): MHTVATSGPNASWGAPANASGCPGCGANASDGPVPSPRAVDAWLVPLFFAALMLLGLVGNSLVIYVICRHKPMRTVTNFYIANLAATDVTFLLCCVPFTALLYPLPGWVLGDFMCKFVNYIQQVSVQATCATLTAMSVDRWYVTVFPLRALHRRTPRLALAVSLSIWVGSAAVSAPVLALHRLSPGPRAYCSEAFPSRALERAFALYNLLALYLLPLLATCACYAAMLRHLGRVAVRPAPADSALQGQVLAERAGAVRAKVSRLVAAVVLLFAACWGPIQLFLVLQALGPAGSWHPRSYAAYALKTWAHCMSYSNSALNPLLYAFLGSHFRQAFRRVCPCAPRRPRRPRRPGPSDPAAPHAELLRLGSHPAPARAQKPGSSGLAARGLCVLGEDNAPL
Sequence of Muscarinic acetylcholine receptor M1 (Homo sapiens) (P11229 whole entry, looked up): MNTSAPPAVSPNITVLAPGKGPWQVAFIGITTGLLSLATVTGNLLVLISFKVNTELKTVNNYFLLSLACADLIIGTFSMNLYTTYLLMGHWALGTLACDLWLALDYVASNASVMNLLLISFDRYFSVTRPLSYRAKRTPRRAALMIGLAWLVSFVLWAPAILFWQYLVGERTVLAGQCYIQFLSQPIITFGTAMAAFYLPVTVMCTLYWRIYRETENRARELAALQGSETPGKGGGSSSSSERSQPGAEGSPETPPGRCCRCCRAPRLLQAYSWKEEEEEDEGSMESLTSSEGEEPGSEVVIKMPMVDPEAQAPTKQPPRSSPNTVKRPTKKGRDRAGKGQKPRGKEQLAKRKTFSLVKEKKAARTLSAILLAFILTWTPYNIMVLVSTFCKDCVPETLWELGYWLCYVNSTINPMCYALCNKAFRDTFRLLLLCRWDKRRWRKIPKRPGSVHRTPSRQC
Sequence of 5-hydroxytryptamine receptor 2A (Homo sapiens) (P28223 whole entry, looked up): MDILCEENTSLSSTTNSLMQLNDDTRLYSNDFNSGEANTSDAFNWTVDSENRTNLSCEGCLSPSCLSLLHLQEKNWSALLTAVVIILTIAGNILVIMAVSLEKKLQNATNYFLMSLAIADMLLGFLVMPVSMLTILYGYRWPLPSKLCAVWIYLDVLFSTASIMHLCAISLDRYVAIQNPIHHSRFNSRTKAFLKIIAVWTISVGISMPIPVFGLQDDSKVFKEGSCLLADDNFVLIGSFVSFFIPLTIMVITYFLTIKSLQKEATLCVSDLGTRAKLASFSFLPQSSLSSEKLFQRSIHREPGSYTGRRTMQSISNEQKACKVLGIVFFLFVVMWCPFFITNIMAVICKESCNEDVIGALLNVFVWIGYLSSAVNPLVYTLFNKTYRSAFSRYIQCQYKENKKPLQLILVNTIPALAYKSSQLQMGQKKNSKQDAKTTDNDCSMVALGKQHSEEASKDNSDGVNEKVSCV
Sequence of Beta-2 adrenergic receptor (Homo sapiens) (P07550 whole entry, looked up): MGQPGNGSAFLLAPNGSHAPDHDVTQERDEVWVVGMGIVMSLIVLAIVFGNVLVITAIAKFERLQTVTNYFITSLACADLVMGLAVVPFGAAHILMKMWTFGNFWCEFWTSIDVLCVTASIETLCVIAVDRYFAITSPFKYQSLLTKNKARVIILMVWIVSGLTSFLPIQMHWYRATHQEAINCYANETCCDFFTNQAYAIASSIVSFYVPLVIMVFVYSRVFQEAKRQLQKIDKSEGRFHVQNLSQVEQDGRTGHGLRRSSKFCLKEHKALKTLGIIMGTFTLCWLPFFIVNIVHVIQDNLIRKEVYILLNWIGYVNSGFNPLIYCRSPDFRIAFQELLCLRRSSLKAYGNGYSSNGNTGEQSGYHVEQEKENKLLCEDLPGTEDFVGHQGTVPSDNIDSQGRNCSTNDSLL

For the compound `CN(C)CCc1c[nH]c2ccccc12`, the Potency result in assay [1], in assay [3], in assay [4], in [5], in assay [8] and in [9] was “inactive” in each case. The Potency entry in [10], in assay [11] and in assay [12] was “inactive” each time. Besides, the results for the Potency in assay [2], in assay [6] and in assay [7] were 108 µM (active), 0.0166 µM (active) and 0.0109 µM (active), respectively.

As to `CCOc1nc(C(Cl)(Cl)Cl)ns1`, the Potency entry in assay [1], in assay [13], in assay [3], in [4], in assay [14] and in [15] was “inactive” throughout. Also, the Potency entry in [16], in assay [5], in assay [17], in assay [18], in assay [6] and in [7] was “inactive” each time. For the same compound, the Potency entry in assay [8], in assay [9], in assay [10], in assay [19] and in [12] was “inactive” in each case.

As to `NNC(=O)c1cccnc1`, the Potency result in [1], in assay [13], in [3], in assay [4], in assay [14] and in [15] was “inactive” in each case. Besides, the Potency entry in assay [16], in assay [5], in [17], in assay [18], in assay [6] and in [7] was “inactive” in each case. Moreover, the Potency entry in [8], in assay [9], in [10], in assay [19], in [11] and in assay [12] was “inactive” in each case.

On to `C[N+]1(CCF)[C@@H]2CC[C@H]1CC(OC(=O)C(O)(c1ccccc1)c1ccccc1)C2` (stereo partly drawn), for which the Potency entry in assay [1], in assay [2], in assay [4], in assay [15], in assay [16] and in [5] was “inactive” throughout. Also, the Potency entry in assay [17], in assay [18], in assay [6], in [7], in assay [10] and in assay [20] was “inactive” in each case. Also, the Potency entry in assay [19], in [11] and in [12] was “inactive” in each case.

For `S=C=Nc1ccccc1`, the Potency result in assay [1], in assay [13], in assay [3], in [4], in assay [14] and in assay [15] was “inactive” in each case. In addition, the Potency result in assay [16], in assay [5], in assay [17], in assay [18], in [6] and in assay [7] was “inactive” in each case. Further, the Potency result in [8], in assay [9], in [10], in [19], in assay [11] and in assay [12] was “inactive” each time.

On to `Cn1sc(Cl)cc1=O`, for which the Potency result in assay [1], in assay [13], in assay [3], in assay [4], in assay [14] and in [15] was “inactive” each time. Further, the Potency entry in [16], in assay [5], in assay [17], in assay [18], in assay [6] and in assay [8] was “inactive” in each case. For the same compound, the Potency result in assay [9], in [10], in [20], in assay [19] and in assay [12] was “inactive” in each case. The Potency in assay [7] is 54.9 µM (active).

For `CC(=O)O[C@H]1CC[C@@]2(C)C(=CC[C@@H]3[C@@H]2CC[C@]2(C)C(=O)CC[C@@H]32)C1`, the Potency entry in assay [1], in assay [2], in assay [4], in assay [14], in [15] and in assay [16] was “inactive” each time. Moreover, the Potency entry in assay [17], in assay [18], in [6], in assay [7], in assay [8] and in [9] was “inactive” throughout. For the same compound, the Potency entry in assay [19], in [11] and in [12] was “inactive” each time.
